Measured values published in PubChem BioAssay (NCATS).
Results filed as inconclusive are left out. A call without a number means that no potency is given here. The source made the active and inactive calls. The call rests on the fitted dose curve; in most records, active means well fitted inhibition curve with a large enough effect; inconclusive means small, poorly fitted or top-dose-only effect; inactive means flat fitted curve, though single readings scatter. Peptide text beside a SMILES is read from it. * marks the point of attachment. Cbz = O=C(OCc1ccccc1)*; CH2F = FC*

System: CRL-7250
Experiment: qHTS assay to identify novel small-molecules to repurpose for Merkel cell carcinoma treatment (AID 1296009); further: nearly all actives have a fitted effect of over 60% in size
Details: MCC and control cell lines, CellTiter-Glo viability, 72 h; series mostly up to 92 µM
Method in brief: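 Cells were incubated with compound for 72 hr at 37 degree celsius before CellTiter-Glo addition. Luminescence was normalized with no-cell wells as full cytotoxicity and DMSO as baseline.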

| Structure (SMILES) | Potency | outcome |
| --- | --- | --- |
| CCC(O)C(C)C1CCC(C(C)C(=O)O)O1 (stereo not given) | inactive |  |
| COc1cc(/C=C/C(=O)O[C@H]2[C@H](OC(=O)/C=C/c3cc(OC)c(O)c(OC)c3)O[C@H](CO[C@@H]3O[C@H](CO)[C@@H](O)[C@H](O)[C@H]3O)[C@@H](O)[C@@H]2O)ccc1O | inactive |  |
| CCC(C)/C=C(C)/C=C/C1=CC2=C(Cl)C(=O)C(C)(OC(C)=O)C(=O)C2(O)C(OC)O1 (stereo not given) | inactive |  |
| Clc1ccc2c(c1)C1=NCCN1c1c(-c3noc(C4CC4)n3)ncn1-2 | inactive |  |
| CC1C2=CC(=O)OC2(O)CC2C1C(O)CC1C(C)(CO)CCCC21C (stereo not given) | inactive |  |
| COc1c2c(c(C)c3c1C(=O)OC3)OC1(C)CC(O)C34OC(OC)(CCC3(C)C1C2)OC4(C)CO (stereo not given) | inactive |  |
| OC[C@H]1O[C@@H](OC[C@H]2O[C@@H](OCc3ccccc3)[C@H](O)[C@@H](O)[C@@H]2O)[C@H](O)[C@@H](O)[C@@H]1O | inactive |  |
| C/C=C/C=C/C(O)=C1/C(=O)[C@]2(C)C3/C(=C(O)/C=C/C=C/C)C(=O)C4(C)C1[C@]1(C)O[C@@]4(O)[C@@]3(C)O[C@@]12O | inactive |  |
| N[C@@H](CCNCc1ccc(Cl)cc1)C(=O)N1CCCCC1 | inactive |  |
| CC(C)CC(=O)OC[C@@]1(O)C[C@@]23CC[C@H]4[C@@](C)(CCC[C@@]4(C)C(=O)O)[C@@H]2CC[C@@H]1C3 | inactive |  |
| CCc1nnc(NS(=O)(=O)c2ccc(NC(=S)NC(=O)/C=C/c3ccc(F)cc3)cc2)s1 | inactive |  |
| O=C(OC[C@H]1O[C@@H](Oc2ccccc2COC(=O)C2(O)C=CCCC2O)[C@H](O)[C@@H](O)[C@@H]1O)c1ccccc1 (stereo not given in full) | inactive |  |
| CCCCCCc1cccc(NC(=O)[C@H](N)CCP(=O)(O)O)c1 |  | inactive [at 9.27 µM] |
| CC1(C)O[C@@]2(C)CC[C@@H]1C[C@@H]2OC1OC(CO)C(O)C(O)C1O (stereo not given in full) | inactive |  |
| C=CC/C=C\C/C=C\CCCCCCCc1cccc(O)c1C(=O)O | inactive |  |
| C[C@@H]1O[C@@H](O[C@@H]2[C@@H](O)[C@H](O[C@H]3[C@H](O[C@H]4CC[C@@]5(C)C(CC[C@]6(C)C5CC=C5[C@@H]7CC(C)(C)CC[C@]7(C(=O)O[C@@H]7O[C@H](CO)[C@@H](O)[C@H](O)[C@H]7O[C@@H]7O[C@@H](C)[C@H](O[C@@H]8O[C@@H](C)[C@H](O)[C@@H](O)[C@H]8O)[C@@H](O)[C@H]7O)CC[C@]56C)[C@@]4(C)CO)O[C@H](C(=O)O)[C@@H](O)[C@@H]3O)O[C@H](CO)[C@H]2O)[C@H](O)[C@H](O)[C@H]1O (stereo not given in full) |  | inactive [at 9.27 µM] |
| COc1ccc(C2COc3cc(O)ccc3C2)c(O)c1OC (stereo not given) | inactive |  |
| NC(=O)NCCCC(NC(=O)Cc1ccccc1)C(=O)O (stereo not given) | inactive |  |
| CC(C)C1NC(=O)C(CC2(O)c3ccccc3N3C(=O)C(Cc4ccccc4)NC32)NC1=O (stereo not given) | inactive |  |
| CC1(C)CC[C@]2(C(=O)O)CC[C@]3(C)C(=CCC4[C@@]5(C)C[C@@H](O)[C@H](O)C(C)(C)C5CC[C@]43C)C2C1 (stereo not given in full) | inactive |  |

| Structure (SMILES) | Potency | outcome |
| --- | --- | --- |
| CC1CCC2(NC1)OC1C(=O)C3C4CCC5CC(O[C@@H]6O[C@H](CO)[C@@H](O)[C@H](O)[C@H]6O[C@@H]6O[C@@H](C)[C@H](O)[C@@H](O)[C@H]6O)CCC5(C)C4CCC3(C)C1C2C (stereo not given in full) | inactive |  |
| Cc1ccc(Cc2c(C)nc3nc(SCC(=O)NCCN4CCNCC4)nn3c2C)cc1 | inactive |  |
| COc1cc(C)c(C(=O)O[C@@H]2[C@H](O)[C@@H](CO)O[C@H]2n2ccc(=O)[nH]c2=O)c(OC)c1 | inactive |  |
| OC[C@H]1O[C@@H](O[C@H]2[C@H](OCCc3ccccc3)O[C@H](CO)[C@@H](O)[C@@H]2O)[C@H](O)[C@@H](O)[C@@H]1O | inactive |  |
| COC(=O)CC[C@H](NC(=O)[C@H](CC(C)C)NC(=O)OCc1ccccc1)C(=O)N[C@@H](Cc1cnc[nH]1)C(=O)N[C@@H](CC(=O)OC)C(=O)CF (Cbz-LE(OMe)HD(OMe)-CH2F) |  | inactive [at 9.27 µM] |
| COc1cc(CC(COC2OC(CO)C(O)C(O)C2O)c2cc(/C=C/CO)cc(OC)c2O)ccc1O (stereo not given) | inactive |  |
| O=C(CN1C(=O)C2(CCCC2)NCC1c1cc(F)cc(F)c1)Nc1ccc2c(c1)CC1(C2)C(=O)Nc2ncccc21 (stereo not given) | inactive |  |
| CC(C)OC(=O)N1CCC(Oc2ncnc3c2cnn3-c2ccc(S(C)(=O)=O)cc2F)CC1 | inactive |  |
| C=CCCN1CCC2(CC1)CN(C(=O)c1c(F)cccc1F)c1ccc(Cl)cc12 | inactive |  |
| COc1ccccc1-c1ccc(-c2cn(C(=O)N3CCCCC3Cc3ccccc3)nn2)cc1 (stereo not given) | inactive |  |
| CC1=CC(=O)CC(C)(C)C1(O)CCC(C)O (stereo not given) | inactive |  |
| CCc1nn(CCO)c(CC)c1Oc1cc(C#N)cc(C#N)c1 | inactive |  |
| COC(=O)C(C)C1CCC2(C)C(=O)C=CC(C)(O)C2C1O (stereo not given) | inactive |  |
| C[C@]1(O)CC[C@@H]2C(C(=O)O)=CO[C@@H](O[C@@H]3O[C@H](COC(=O)/C=C/c4ccc(O)c(O)c4)[C@@H](O)[C@H](O)[C@H]3O)[C@@H]21 | inactive |  |
| CC1NC(=O)CNC(=O)C(C(C)C)NC(=O)C2CCCN2C(=O)C(C(C)C)NC(=O)C(Cc2c[nH]c3ccccc23)NC1=O (stereo not given) (cyclo(GAWVPV); configuration not given here) | inactive |  |
| COc1cccc(-c2ccc([C@@H](Oc3cc(-c4ccc(C[C@H](N)C(=O)O)cc4)nc(N)n3)C(F)(F)F)cc2)c1 | inactive |  |
| CCC1OC(=O)C(C)CC(C)C(=O)/C(C)=C/C(C)C(=O)/C=C/C1(C)O (stereo not given) | inactive |  |
| CC1(C)CC[C@]2(C(=O)O)CC[C@]3(C)C(=CCC4[C@@]5(C)C[C@@H](O)[C@H](O)[C@](C)(CO)C5CC[C@]43C)[C@@H]2[C@@H]1O (stereo not given in full) | inactive |  |
| Cc1cc(CO)c(O)c(C(=O)CC2CC(=O)NC(=O)C2)c1 | inactive |  |
| C=C(CO)C(=O)O[C@H]1C[C@@]23O[C@@H]2CC/C(=C/[C@H]2OC(=O)C(=C)[C@H]12)CO[C@H]3O | inactive |  |

| Structure (SMILES) | Potency | outcome |
| --- | --- | --- |
| CC(=O)O[C@@H]1C(=O)C(C)=C(CCC(C)CC(=O)O)[C@@]2(C)CCCC(C)(C)C12 (stereo not given in full) | inactive |  |
| CC(C)(C)NS(=O)(=O)c1cncc(-c2cc(F)c3nc(N)nn3c2)c1 | inactive |  |
| CC(C)(Oc1ccc(-c2nc3cc(Cl)ccc3s2)cc1)C(=O)O | inactive |  |
| COc1cccc(CN(C(=O)CC(C)(C)C)[C@H]2C[C@H](C(=O)N3CCNCC3)N(Cc3ccc4c(c3)OCO4)C2)c1 | inactive |  |
| COc1cc(OC)cc(-c2ccc3c(-c4ccc(F)cc4)[nH]nc3n2)c1 | inactive |  |
| NC(=O)c1ccc(F)c2c1C[C@@H](N(C1CCC1)C1CCC1)CO2 | inactive |  |
| CCCC(N[C@@H](C)C(=O)N1[C@H](C(=O)O)C[C@@H]2CCCC[C@@H]21)C(=O)OCC (stereo not given in full) | inactive |  |
| CC12CC(c3ccoc3)OC(=O)C1CCC1(C)C2CCC(O)C1(C)O (stereo not given) | inactive |  |
| CC1(C)O[C@H]2CC(=O)OC[C@@]23C1=C(O)C(=O)[C@]1(C)C3CC[C@@]2(C)[C@H](c3ccoc3)OC(=O)[C@H]3O[C@]321 (stereo not given in full) | inactive |  |
| C=C1C(=O)OC[C@H]2C(C(=O)O)=CC3CC(C)(C)C[C@@]132 (stereo not given in full) | inactive |  |
| COc1cc(C(CO)C(OC2OC(CO)C(O)C(O)C2O)c2ccc(O)c(OC)c2)ccc1O (stereo not given) | inactive |  |
| Nc1nc2c(s1)CCN(Cc1ccc(Cl)cc1)CC2 | inactive |  |
| C=C[C@H]1C(O[C@@H]2O[C@H](CO)[C@@H](O)[C@H](O)[C@H]2O)OC=C2C(=O)N3CCc4c([nH]c5ccccc45)C3CC21 (stereo not given in full) | inactive |  |
| CCOC(=O)CCNc1cc(N2CCc3ccccc3CC2)nc(-c2cccnc2)n1 | inactive |  |
| CC(=O)c1ccc(O[C@@H]2O[C@H](CO[C@@H]3OC[C@@H](O)[C@H](O)[C@H]3O)[C@@H](O)[C@H](O)[C@H]2O)cc1 | inactive |  |
| O=C(O)Cn1nnc(-c2ccc(CN(CCCCOc3ccc(CN4CCCC4)cc3)CCc3ccccc3)cc2)n1 | inactive |  |
| COc1cc(Nc2nc3c(s2)CCCC3c2ccccc2)ccc1-n1cnc(C)c1 (stereo not given) |  | inactive [at 9.27 µM] |
| CC(=O)[C@@H]1CC[C@]2(C(=O)O)CC[C@]3(C)C(CCC4[C@@]5(C)CC[C@H](O)C(C)(C)C5CC[C@]43C)C12 (stereo not given in full) | inactive |  |
| COc1ccc2c(c1)O[C@H](O[C@@H]1O[C@H](CO)[C@@H](O)[C@H](O)[C@H]1O)C(=O)N2 | inactive |  |
| Cc1c(CN(C)C(=O)/C=C/c2cnc3c(c2)CCC(=O)N3)oc2ccccc12 | inactive |  |
